High-throughput results: PubChem BioAssay, Broad Institute
Mot1-301 SUMO: SUMOylation pathway inhibition by Mot1-301 growth rescue. S. cerevisiae Mot1-301 growth rescue, ATP luminescence, 38.5C; percent above DMSO median, 100 means doubled. growth rescue, % at 18.8 µM. 320,000 compounds, 1% hits. AID 2716;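 active = every valid replicate shows activation above 250% relative to neutral control wells; inactive = the rest, any valid replicate at or below 250%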
Glyco luc inh: N-linked glycosylation inhibition; D54 ERlucT glycosylation luciferase reporter, 24 h; percent of 100 nM tunicamycin response; reporter increase, % at 12.5 µM; 360,000 compounds, 0.23% hits; AID 588692;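 active = mean luciferase reporter signal, scaled so untreated is 0 and the glycosylation-blocking control 100, at or above a set limit in every replicate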;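 note: luciferase carries N-glycosylation sites so blocking glycosylation raises the light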
NSD2 HMT inh: NSD2 (human) methyltransferase inhibition | inhibition, % at 12.5 µM | AID 743445 | O96028 | NSD2 peptide methylation, AlphaScreen, 120 min | 310,000 compounds, 0.54% hits; in the data active = inhibition above about 50%
ALR H2O2 inh: blocks human ALR sulfhydryl oxidase activity; purified ALR, DTT oxidation, H2O2 HRP-luminol luminescence; 290,000 compounds, 3.8% hits; inhibition, % (no concentration beside the values); P55789;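 active = mean replicate inhibition above about 79%, with every replicate also reaching it, limit read from the data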
CDK5 p35 inh: CDK5/p35 (human) kinase inhibition | Q00535+Q15078 | Recombinant CDK5/p35, ADP-Glo luminescence, 60 min | inhibition, % at 10 µM | 330,000 compounds, 0.01% hits;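 active = highest replicate inhibition of at least 50% and at least 75% of replicates reaching 50%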
Target sequence (Q00535 whole entry, looked up): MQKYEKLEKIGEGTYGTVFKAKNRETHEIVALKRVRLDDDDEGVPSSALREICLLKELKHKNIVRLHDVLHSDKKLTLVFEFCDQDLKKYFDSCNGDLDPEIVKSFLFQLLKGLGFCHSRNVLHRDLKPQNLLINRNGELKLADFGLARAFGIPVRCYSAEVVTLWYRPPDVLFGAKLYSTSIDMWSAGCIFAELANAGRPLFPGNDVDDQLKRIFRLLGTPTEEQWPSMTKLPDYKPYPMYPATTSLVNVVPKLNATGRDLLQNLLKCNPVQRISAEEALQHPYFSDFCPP
Target sequence (Q15078 whole entry, looked up): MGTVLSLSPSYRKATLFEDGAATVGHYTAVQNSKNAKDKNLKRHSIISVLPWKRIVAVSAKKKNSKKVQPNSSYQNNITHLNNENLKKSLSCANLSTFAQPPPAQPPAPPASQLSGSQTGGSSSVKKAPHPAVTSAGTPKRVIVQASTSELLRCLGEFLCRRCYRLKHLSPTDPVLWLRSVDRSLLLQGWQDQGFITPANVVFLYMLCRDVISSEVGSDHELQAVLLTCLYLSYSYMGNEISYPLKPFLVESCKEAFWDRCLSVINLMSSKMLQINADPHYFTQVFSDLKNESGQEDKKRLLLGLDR
Casp6 inh: blocks human caspase-6 cleavage activity; P55212; purified caspase-6, Z-VEID-R110 cleavage fluorescence; inhibition, % at 12.5 µM; 350,000 compounds, 0.53% hits; AID 686996;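 active = mean inhibition across replicates at least about 35%, with every replicate also reaching that limit, limit read from the data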
A number is an active result; 0 = inactive; - = no result given; ! = repeats disagree. Sampled rows, rich in hits. Any-hit rate of the full collection: about 3.9%.

SMILES	Mot1-301 SUMO	Glyco luc inh	NSD2 HMT inh	ALR H2O2 inh	CDK5 p35 inh	Casp6 inh
Cc1ccccc1NS(=O)(=O)c1cc2c(cc1C)N(C)CCO2	0	0	-	98	0	0
Cc1ccc2oc(=O)c(/C=C(\O)CC(C)C)nc2c1	0	0	0	82	0	-
O=C(CCl)NN=C(c1ccccc1)c1ccccc1	0	0	0	94	0	0
CC1(C)CC(=O)C(C(=O)c2ccccc2)C(=O)C1	0	0	0	-	0	0
O=C(NCCCn1ccnc1)c1ccc(F)cc1	0	0	0	0	0	0
COc1ccc(/C=N\NC(=O)CCN2CCN(c3ccccc3)CC2)cc1OC	0	0	0	98	0	-
COc1cnc(-c2ccccn2)nc1Sc1ccccc1	0	0	0	96	0	0
O=C(CCN1CCN(C(c2ccccc2)c2ccccc2)CC1)N/N=C/c1ccc(O)cc1	0	0	0	98	0	-
COc1ccc(OC)c(NC(=O)CCN2CCN(c3ccccc3)CC2)c1	0	0	0	92	0	-
CC(C)(C)[S@@](=O)N1Cc2cc(C(=O)N3CCc4ccccc4C3)nc(-c3cccc(-c4cccnc4)c3)c2[C@H]1CCO	-	-	-	-	-	0
Cc1cc(C2(O)C(=O)Nc3ccccc32)ccc1F (configuration not stated)	0	0	0	-	0	35.7
COC(=O)c1cn(NC(=O)C2CCC(C)CC2)c(=O)c2ccccc12 (configuration not stated)	0	0	0	0	0	-
CC(C)(C)Nc1nc(Cl)nc(Nc2ccccc2)n1	0	0	0	98.1	0	0
CS(=O)(=O)Nc1ccc2c(c1)[C@@H]1C[C@@H](CC(=O)NCCc3ccccc3)O[C@H](CO)[C@@H]1O2	-	-	-	-	-	0
COC(=O)c1c(NC(C)=O)sc(C(=O)N2CCOCC2)c1C	0	0	0	0	0	0
COc1ccc(CN2C[C@H](O)COC[C@H]3O[C@H](CC(=O)NCc4ccncn4)CC[C@@H]32)cc1	-	-	-	-	-	0
O=C(NC(=S)Nc1ccc([N+](=O)[O-])cc1)c1ccco1	-	0	0	-	-	0
Cc1ccccc1-c1nc(CN2CCC(C(=O)NCCCN3CC(C)CC(C)C3)CC2)c(C)o1 (configuration not stated)	558.6	0	0	0	0	-
COc1ccc(NC(=O)N(C)C[C@@H]2Oc3c(NC(=O)Nc4ccc5c(c4)OCO5)cccc3C(=O)N([C@@H](C)CO)C[C@@H]2C)cc1	-	-	-	-	-	0
O=C(O)c1c2c(nc3ccc(Cl)cc13)CCC2	0	0	0	0	0	50
O=C(Nc1ccccc1F)N[C@H]1CC[C@@H](CC(=O)N2CCCCC2)O[C@@H]1CO	-	-	-	-	-	0
CCN(CC)c1ccc(-n2cc3c(=O)n(C)c(=O)n(C)c3c2)cc1	0	0	0	0	0	-
O=C(CSc1nc2ccc(Cl)cc2[nH]1)Nc1ccc2[nH]c(=O)[nH]c2c1	0	0	0	97.9	0	0
COc1cccc(-c2ccc3c(c2)O[C@H](CN(C)Cc2ccncc2)[C@H](C)CN([C@@H](C)CO)S3(=O)=O)c1	-	-	-	-	-	0
C[C@@H]1CN([C@H](C)CO)C(=O)Cc2cc(NC(=O)CCN3CCOCC3)ccc2O[C@@H]1CN(C)S(=O)(=O)c1cccs1	-	-	-	-	-	0
SMILES	Mot1-301 SUMO	Glyco luc inh	NSD2 HMT inh	ALR H2O2 inh	CDK5 p35 inh	Casp6 inh
CC(C)Cc1ccc(CN2C(C)C(=O)N(Cc3cn(Cc4ccco4)nn3)CCS2(=O)=O)cc1 (configuration not stated)	-	0	-	-	-	46
COc1cc(/C=N/O)cc(Br)c1OC	0	0	0	89.8	0	-
Cc1ccc(S(=O)(=O)Nc2ccc3c(c2)C(=O)N([C@H](C)CO)C[C@@H](C)[C@H](CN(C)C)OCCCC[C@H](C)O3)cc1	-	-	-	-	-	0
CC1CCCCC1NCC#CCOc1ccc(Cl)cc1 (configuration not stated)	0	0	0	0	0	0
CCNC(=O)NC(=O)C(C)Sc1ccc2c(c1)OCCO2 (configuration not stated)	0	0	0	98	0	-
COc1ccc(N2CCN(C(=O)NCc3ccc(OC)c(Cl)c3)CC2)cc1	0	0	0	0	0	0
Cc1cc(C(=O)O)ccc1N/C=C1\CCCC(C)C1=O (configuration not stated)	0	0	0	0	0	-
CCN(CC)CC(=O)NN=C(c1ccccc1)c1ccccc1	0	0	0	0	0	-
O=C(NNC(=S)Nc1ccccc1)c1ccc(O)cc1	0	0	0	99.0	0	0
O=C(Nc1ccc(Oc2cccc(C(F)(F)F)c2)nc1)c1ccco1	342	0	0	0	0	0
CNC[C@H]1OCCCC[C@H](C)Oc2ccc(NS(=O)(=O)c3cccs3)cc2C(=O)N([C@H](C)CO)C[C@@H]1C	-	-	-	-	-	0
C/C(CC(=O)NCc1ccco1)=N\NC(=O)Cc1ccc(-c2ccccc2)cc1	0	0	0	0	0	0
Cc1ccsc1/C=N\NC(=O)c1cc(C(C)(C)C)[nH]n1	0	0	0	89	0	0
C[C@H]1CCCCO[C@H](CN(C)CC2CC2)[C@@H](C)CN([C@@H](C)CO)C(=O)c2cc(NS(=O)(=O)c3ccccc3)ccc2O1	-	-	-	-	-	0
COc1cccc(S(=O)(=O)N(C)C[C@@H]2Oc3ncc(C#CC(C)(C)O)cc3C(=O)N([C@H](C)CO)C[C@@H]2C)c1	-	-	-	-	-	0
O=C(C[C@@H]1C=C[C@H](NC(=O)C2CCC2)[C@@H](CO)O1)NCc1ccccc1Cl	-	-	-	-	-	0
O=C(OCc1ccc(Br)cc1)c1cccnc1Cl	0	0	0	0	0	0
CCCCCCCCn1cc(C(C)=O)c(=O)[nH]c1=O	0	0	0	0	0	-
NS(=O)(=O)c1cccc(NC(=O)c2ccc3nc[nH]c3c2)c1	0	0	-	-	0	54
Cc1sc(NC(=O)CCl)c(C(=O)c2ccccc2)c1C	0	0	0	99	0	-
Cc1cc(SCNC(=O)c2ccccc2)ncn1	0	0	0	94.3	0	0
CN(C)N=Nc1nc[nH]c1C(N)=O	0	0	-	0	0	0
COc1ccc(Nc2c(-c3ccc(C)cc3)nc3cnccn23)cc1	0	0	0	99	0	0
CS(=O)(=O)N1N=C(c2ccco2)CC1c1ccco1 (configuration not stated)	0	0	0	0	0	62
COc1ccccc1C#Cc1ccc([C@@H]2[C@H]3CN(C(=O)C4CC4)CCCCN3[C@H]2CO)cc1	-	-	-	-	-	0
SMILES	Mot1-301 SUMO	Glyco luc inh	NSD2 HMT inh	ALR H2O2 inh	CDK5 p35 inh	Casp6 inh
O=[N+]([O-])c1cc(-c2ncccn2)c([N+](=O)[O-])s1	0	0	0	98.1	0	-
O=C(NCC[C@@H]1CC[C@H](NS(=O)(=O)Cc2ccccc2)[C@H](CO)O1)C1CC1	-	-	-	-	-	0
Cc1ccc(-n2c(CCC(=O)O)ccc2-c2cccs2)cc1	0	0	0	94	0	0
CC(=O)c1ccc(Nc2c3c(nc4ccccc24)CCCC3)cc1	0	0	0	0	0	0
CC(CCc1ccccc1)NC(=O)CN1CCN(c2ccc(O)cc2)CC1 (configuration not stated)	0	0	0	100	0	0
NC(=O)c1cc2cc(Cl)ccc2oc1=Nc1cccc(C(F)(F)F)c1	0	0	-	91	0	0
